# From PubChem BioAssay (Tox21)
# “And” between values parts separate entries of the source, which are not always exact repeats. Equal entries are not always repeated. Records with an inconclusive call do not appear. Where a call stands in place of a potency, no number is given. The source holds several records for some structures; these can differ, active in one and inactive in another. The source made the active and inactive calls. Unless noted, calls follow the shape of the dose curve; as a rule, active = well fitted curve in the direction sought with a large enough effect in the repeat runs; inconclusive = weak or mixed curves; inactive = no such curve, though single readings can be large; an effect the other way counts as inactive or inconclusive.
# Columns and labels:
# [1] = qHTS assay to identify small molecule antagonists of the glucocorticoid receptor (GR) signaling pathway - cell viability counter screen (AID 720693); also: nearly all actives have a fitted effect of over 55% in size; also: potency is read from the fitted curve at half-maximal effect
# [2] = qHTS assay for identifying genotoxic compounds that show differential cytotoxicity against isogenic chicken DT40 cell lines with known DNA damage response pathways - wild type cell line (AID 743012); also: nearly all actives have a fitted effect of over 60% in size; also: potency is read from the fitted curve at half-maximal effect
# In short: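 Luminescent ATP viability signal (CellTiter-Glo, 30 min RT) recorded after wild type DT40 cells were incubated with compounds for 40 h at 37 C/5% CO2.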
# [3] = qHTS assay for identifying genotoxic compounds that show differential cytotoxicity against isogenic chicken DT40 cell lines with known DNA damage response pathways - Rev3 mutant cell line (AID 743014); also: nearly all actives have a fitted effect of over 55% in size; also: potency is read from the fitted curve at half-maximal effect
# [4] = qHTS assay for identifying genotoxic compounds that show differential cytotoxicity against isogenic chicken DT40 cell lines with known DNA damage response pathways - Rad54/Ku70 mutant cell line (AID 743015); also: nearly all actives have a fitted effect of over 60% in size; also: potency is read from the fitted curve at half-maximal effect
# [5] = qHTS assay to identify small molecule antagonists of the androgen receptor (AR) signaling pathway - cell viability counter screen (AID 743033; also: nearly all actives have a fitted effect of over 45% in size; also: potency is read from the fitted curve at half-maximal effect)
# [6] = biological target: Androgen receptor (Homo sapiens) (UniProt P10275); assay: qHTS assay to identify small molecule agonists of the androgen receptor (AR) signaling pathway (AID 743036; active = well fitted activation curve with a large enough effect in the signal ratio in the repeat runs, with a control signal flat, not every such curve was filed as active; the % refers to the signal ratio)
# Androgen receptor (Homo sapiens), sequence (P10275 whole entry, looked up): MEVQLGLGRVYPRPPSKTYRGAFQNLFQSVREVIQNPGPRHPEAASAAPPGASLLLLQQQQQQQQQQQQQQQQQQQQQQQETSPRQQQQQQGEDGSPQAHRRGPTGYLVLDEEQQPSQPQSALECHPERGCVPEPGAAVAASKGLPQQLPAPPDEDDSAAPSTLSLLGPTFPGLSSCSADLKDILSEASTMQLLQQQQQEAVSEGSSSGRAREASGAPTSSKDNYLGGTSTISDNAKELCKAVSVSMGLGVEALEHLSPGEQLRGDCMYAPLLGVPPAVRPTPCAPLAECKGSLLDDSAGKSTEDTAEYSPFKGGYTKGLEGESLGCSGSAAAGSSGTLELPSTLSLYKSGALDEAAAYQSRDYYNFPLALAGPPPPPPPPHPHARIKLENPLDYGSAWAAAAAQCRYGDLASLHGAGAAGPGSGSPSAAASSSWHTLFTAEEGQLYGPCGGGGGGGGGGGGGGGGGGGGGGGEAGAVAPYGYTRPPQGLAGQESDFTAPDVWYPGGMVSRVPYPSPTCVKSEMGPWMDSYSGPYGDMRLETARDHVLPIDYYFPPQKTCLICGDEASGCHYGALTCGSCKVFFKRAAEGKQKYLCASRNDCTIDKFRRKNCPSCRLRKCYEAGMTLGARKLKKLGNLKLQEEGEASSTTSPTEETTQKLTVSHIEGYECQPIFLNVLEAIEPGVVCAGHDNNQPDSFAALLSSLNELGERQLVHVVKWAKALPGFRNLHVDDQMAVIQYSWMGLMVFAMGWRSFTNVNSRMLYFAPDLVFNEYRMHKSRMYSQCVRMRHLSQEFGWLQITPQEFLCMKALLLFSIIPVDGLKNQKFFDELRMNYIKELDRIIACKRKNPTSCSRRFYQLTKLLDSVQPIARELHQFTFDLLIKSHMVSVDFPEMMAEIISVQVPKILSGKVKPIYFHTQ
# In short: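 HEK293 cells stably carrying a UAS-driven beta-lactamase reporter (GeneBLAzer AR-UAS-bla-GripTite) were plated at 2,000 cells/well, rested 4 h at 37C, then exposed to compounds in DMSO for 16 h. LiveBLAzer B/G FRET substrate was added for 2 h at room temperature; fluorescence read.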
# [7] = qHTS assay to identify small molecule antagonists of the androgen receptor (AR) signaling pathway using the MDA cell line - cell viability counter screen (AID 743041; also: nearly all actives have a fitted effect of over 45% in size; also: potency is read from the fitted curve at half-maximal effect)
# In short: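 Cytotoxicity counter screen: MDA-kb2 AR-luc cells, compound + R1881, 16 h, 37C, 0% CO2; CellTiter-Fluor added at 15.5 h, fluorescence read after 30 min.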
# [8] = biological target: Androgen receptor (Homo sapiens) (UniProt P10275); assay: qHTS assay to identify small molecule antagonists of the androgen receptor (AR) signaling pathway using the MDA cell line (AID 743042; also: nearly all actives have a fitted effect of over 55% in size; also: potency is read from the fitted curve at half-maximal effect)
# In short: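 MDA-kb2 breast carcinoma cells carrying MMTV-luciferase (AR/GR responsive) were co-treated with compounds and the agonist R1881 for 16 h at 37C. Inhibition read as ONE-Glo luminescence; CellTiter-Fluor fluorescence measured in parallel for cytotoxicity.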
# [9] = biological target: Androgen receptor (Homo sapiens) (UniProt P10275); assay: qHTS assay to identify small molecule antagonists of the androgen receptor (AR) signaling pathway (AID 743035; active = well fitted inhibition curve with a large enough effect in the signal ratio in the repeat runs, not every such curve was filed as active; the % refers to the signal ratio; also: potency is read from the fitted curve at half-maximal effect)
# In short: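 Quantitative HTS of the Tox21 10K library used HEK293 AR-UAS-bla cells stimulated with R1881 alongside compound for 16 h at 37C, followed by beta-lactamase FRET detection (LiveBLAzer B/G, 2 h, RT).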
# [10] = qHTS assay to identify small molecule antagonists of the thyroid receptor (TR) signaling pathway - cell viability counter screen (AID 743064); also: nearly all actives have a fitted effect of over 50% in size; also: potency is read from the fitted curve at half-maximal effect
# In short: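 GH3.TRE-Luc rat pituitary cells carrying a TRE-luciferase reporter were treated with compound plus 1 nM T3 (final) for 23.5 h at 37 °C. Viability was then read in the same wells by CellTiter-Fluor fluorescence after a further 30 min.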
Compound,Potency [1],Potency [2],Potency [3],Potency [4],Potency [5],Potency [6],Potency [7],Potency [8],Potency [9],Potency [10],"activity, negative = cytotoxicity [3]"
CCCCCCCCCCOC(=O)c1ccccc1C(=O)OCCCCCCCC,inactive,inactive,inactive,inactive,inactive,inactive,inactive,inactive,–,–,–
O=C(/C=C/c1ccccc1)OC/C=C/c1ccccc1,inactive,17.2 µM (active),15.4 µM (active),13.7 µM (active),inactive,inactive,inactive,inactive,inactive,inactive,–
CC(CO)Oc1ccccc1 (stereo not given),inactive,inactive,inactive,inactive,inactive,inactive,inactive,inactive,inactive,inactive,–
O=C1OC2(c3ccc(O)cc3Oc3cc(O)ccc32)c2ccc(N=C=S)cc21,inactive,inactive,inactive,inactive,–,–,–,–,–,–,–
CC/C=C\CCCCCO,inactive,inactive,inactive,inactive,inactive,–,inactive,–,–,–,–
CN(C)c1ccc(C(=C2C=CC(=[N+](C)C)C=C2)c2ccc(N(C)C)cc2)cc1,6.01 µM (active) and 3.45 µM (active) and 9.77 µM (active),335 nM (active) and 542 nM (active) and 193 nM (active),473 nM (active) and 483 nM (active) and 243 nM (active),422 nM (active) and 483 nM (active) and 193 nM (active),1.69 µM (active) and 1.37 µM (active) and 347 nM (active),–,3.35 µM (active) and 7.66 µM (active) and 4.33 µM (active),2.37 µM (active) and 859 nM (active) and 864 nM (active),0.347 µM (active),1.88 µM (active) and 859 nM (active) and 8.63 µM (active),–
CCCCCCCCCCCCCC[N+](C)(C)C,13.4 µM (active) and 29.9 µM (active) and 13.8 µM (active),237 nM (active) and 527 nM (active) and 217 nM (active),298 nM (active) and 469 nM (active) and 193 nM (active),376 nM (active) and 469 nM (active) and 217 nM (active),15.1 µM (active) and 21.8 µM (active),–,18.8 µM (active) and 41.8 µM (active),–,–,4.22 µM (active) and 11.8 µM (active) and 8.63 µM (active),–
O=S(=O)(O)c1ccccc1/C=C/c1ccc(-c2ccc(/C=C/c3ccccc3S(=O)(=O)O)cc2)cc1,inactive,inactive,inactive,inactive,inactive,–,inactive,–,–,–,–
C#C[C@]1(OC(C)=O)CC[C@H]2[C@@H]3CCC4=C/C(=N/O)CC[C@@H]4[C@H]3CC[C@@]21CC,21.3 µM (active),9.44 µM (active),13.3 µM (active),10.6 µM (active),inactive,–,inactive,–,–,–,–
Clc1sc(Cl)c(Cl)c1Cl,inactive,inactive,inactive,inactive,inactive,inactive,inactive,inactive,inactive,inactive,–
CC1=CCC(=C(C)C)CC1,inactive,inactive,inactive,inactive,inactive,–,inactive,–,–,–,–
O=C1CCc2ccc(OCCCCN3CCN(c4cccc(Cl)c4Cl)CC3)cc2N1,inactive,5.96 µM (active),5.31 µM (active),6.68 µM (active),inactive,–,inactive,–,–,11.9 µM (active),–
C#C[C@]1(OC(C)=O)CC[C@H]2[C@@H]3CCC4=C[C@@H](OC(C)=O)CC[C@@H]4[C@H]3CC[C@@]21C,inactive,3.76 µM (active) and 6.68 µM (active),10.6 µM (active) and 16.8 µM (active),10.6 µM (active) and 11.9 µM (active),inactive,–,inactive,–,–,–,–
O=C(O)CN(CCN(CC(=O)O)CC(=O)O)CC(=O)O,inactive,inactive,–,inactive,inactive,–,inactive,–,–,–,5.28% [at 3.82 µM] (inactive)
CCCCCCCCCCCCOC(=O)c1ccc(O)cc1,24.7 µM (active),inactive,inactive,inactive,inactive,–,inactive,inactive,inactive,30.9 µM (active),–
Cc1cc(-n2nc3ccc(Cl)cc3n2)c(O)c(C(C)(C)C)c1,inactive,inactive,inactive,inactive,inactive,–,inactive,–,–,inactive,–
CC(=O)OCC=C(C)C,inactive,inactive,inactive,inactive,inactive,inactive,inactive,inactive,inactive,inactive,–
CCC(C)n1ncn(-c2ccc(N3CCN(c4ccc(OC[C@H]5CO[C@](Cn6cncn6)(c6ccc(Cl)cc6Cl)O5)cc4)CC3)cc2)c1=O (stereo not given in full),inactive,0.596 µM (active),0.422 µM (active),0.596 µM (active),inactive,–,inactive,–,–,–,–
Cc1c(C)c2c(c(C)c1OC(=O)c1cccnc1)CC[C@@](C)(CCC[C@H](C)CCC[C@H](C)CCCC(C)C)O2,inactive,inactive,inactive,inactive,inactive,–,inactive,–,–,–,–
CC1(C)CC(O)CC(C)(C)N1,inactive,inactive,inactive,inactive,inactive,–,inactive,–,–,–,–

Compound,Potency [1],Potency [2],Potency [3],Potency [4],Potency [5],Potency [6],Potency [7],Potency [8],Potency [9],Potency [10],"activity, negative = cytotoxicity [3]"
CCCCCCCC/C=C\CCCCCCCCN,inactive,inactive,inactive,inactive,inactive,–,inactive,–,–,inactive,–
CCOC(=O)Cn1cccc1-c1nc(-c2ccc(OC)cc2)c(-c2ccc(OC)cc2)s1,inactive,inactive,inactive,inactive,inactive,–,inactive,inactive,inactive,–,–
Cc1ccc(C)cc1,inactive,inactive,inactive,inactive,inactive,inactive,inactive,inactive,inactive,inactive,–
FC(F)(F)c1cccc(Cl)c1,inactive,inactive,inactive,inactive,inactive,–,inactive,–,inactive,inactive,–
Nc1ccc(C(=O)O)c(O)c1,inactive,inactive,inactive,inactive,inactive,inactive,inactive,inactive,inactive,inactive,–
CCCCOC(=O)CC,inactive,inactive,inactive,inactive,inactive,–,inactive,–,–,inactive,–
Oc1c(I)cc(Cl)c2cccnc12,inactive,18.8 µM (active) and 15.3 µM (active),11.9 µM (active) and 15.3 µM (active),16.8 µM (active) and 19.3 µM (active),inactive and 17.3 µM (active),inactive,inactive,inactive,inactive,inactive,–
O=c1[nH]c(=O)n([C@H]2C[C@H](O)[C@@H](CO)O2)cc1F,inactive,0.0053 µM (active),0.0038 µM (active),0.0019 µM (active),inactive,–,inactive,–,–,–,–
Cc1ccc(C(C)C)cc2c(C)ccc1-2,inactive,inactive,inactive,inactive,inactive,–,inactive,–,–,inactive,–
CCCCCCOC(=O)C(C)CC (stereo not given),inactive,inactive,inactive,inactive,inactive,inactive,inactive,inactive,inactive,inactive,–
O=C(O)Cc1ccccc1Nc1c(Cl)cccc1Cl,inactive,inactive,inactive and 61.1 µM (active),inactive and 68.6 µM (active),inactive,inactive,inactive,inactive,inactive,inactive,–
C=C(CC)C(=O)c1ccc(OCC(=O)O)c(Cl)c1Cl,inactive,18.8 µM (active) and 43 µM (active),26.6 µM (active) and 48.2 µM (active),29.8 µM (active) and 48.2 µM (active),inactive,–,54.1 µM (active),–,–,68.1 µM (active),–
CC(=O)c1ccc(C(C)=O)cc1,inactive,inactive,inactive,inactive,inactive,inactive,inactive,inactive,inactive,inactive,–
O=C(c1ccc(O)c(O)c1)c1ccc(O)cc1O,inactive,43.2 µM (active),21.6 µM (active),8.62 µM (active),inactive,–,inactive,–,–,–,–
NC(=S)NC(N)=S,inactive,61.1 µM (active),61.1 µM (active),68.6 µM (active),inactive,inactive,inactive,inactive,inactive,inactive,–
OCC(F)(F)F,inactive,inactive,inactive,inactive,inactive,–,inactive,–,–,–,–
CCCCCCCC,inactive,inactive,inactive,inactive,inactive,–,inactive,–,–,inactive,–
CCC(CC)C(C)CCOC(C)=O (stereo not given),inactive,inactive,inactive,inactive,inactive,–,inactive,–,–,inactive,–
O[C@@H]([C@H](O)[C@H](O)CBr)[C@H](O)CBr,inactive,inactive,inactive,inactive,inactive,–,inactive,–,–,inactive,–
OC/C=C/CO,inactive,inactive,inactive,inactive,inactive,–,inactive,–,–,inactive,–
